# An excerpt weighted towards active compounds, which were near 19% of everything screened.
# HT1080-NT tox: qHTS for induction of synthetic lethality in tumor cells producing 2HG: qHTS for the HT-1080-NT fibrosarcoma cell line. HT-1080-NT fibrosarcoma viability, CellTiter-Glo ATP luminescence, 48 h. Potency, µM (top dose mostly 46.1 µM), inactives show at the top dose activity, negative = less viability, actives largely listed as cytotoxic. actives 1.6% (n = 360,000). AID 686970, 2013;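 note: NT is the 2HG producing partner of a matched IDH1 knockdown line; potency is the fitted concentration of half-maximal effect; 0% = DMSO-treated cells and -100% = media-only wells without cells; nearly all actives have a fitted effect of over 55% in size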
#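 A 48-hour cytotoxicity screen used HT-1080-NT cells plated 2 hours before compound delivery. ATP-based CellTiter-Glo luminescence measured viability, normalized to DMSO and no-cell controls.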
# DT40 TDP1 no CPT: qHTS for Inhibitors of human tyrosyl-DNA phosphodiesterase 1 (TDP1): qHTS in cells in absence of CPT; actives 15% (n = 420,000); DT40 Tdp1-/- hTDP1 cells, no CPT, ATP luminescence, 48 h; Potency, µM (series often up to 46.2 µM), without a hit: top-dose activity change, negative = growth inhibition, most hits filed as inhibitors; note: potency is the fitted concentration of half-maximal effect; nearly all actives have a fitted effect of over 55% in size
#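 Seeded 400 DT40-hTDP1 cells/well (vehicle DMSO, no 20 nM CPT); pinned compounds; ≥48 hr at 37 °C; CellTiter-Glo luminescence as viability measure.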
# HT1080 IDH1KD tx: qHTS for induction of synthetic lethality in tumor cells producing 2HG: qHTS for the HT-1080-IDH1KD cell line; AID 686971, 2013; Potency, µM (doses to about 46.1 µM), for inactives: top-dose activity, negative = toxicity, hits mostly cytotoxic; HT-1080 IDH1 knockdown viability, ATP luminescence, 48 h; actives 2% (n = 360,000);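 note: potency is the fitted concentration of half-maximal effect; 0% = DMSO wells and -100% = cell-free medium wells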
#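 CellTiter-Glo luminescence after 48 h compound exposure at 37 degrees C of IDH1-knockdown HT-1080 cells in 5% FBS RPMI. %Activity scaled between DMSO wells and cell-free media wells, with curves fitted and assigned curve classes.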
# DT40 TDP1 CPT: qHTS for Inhibitors of human tyrosyl-DNA phosphodiesterase 1 (TDP1): qHTS in cells in presence of CPT | chicken DT40 Tdp1-/-;hTDP1 cells + 20 nM CPT, ATP luminescence, 48 h | Potency, µM (titrated, usually from 46.2 µM), for inactives: at the top dose activity change, negative = growth inhibition, most hits filed as inhibitors | actives 12% (n = 420,000); note: potency is the fitted concentration of half-maximal effect; nearly all actives have a fitted effect of over 55% in size
#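 Cell growth measured by CellTiter-Glo luminescence after a minimum 48 h, 37 C compound exposure with 20 nM CPT in Tdp1-knockout DT40 cells stably expressing hTDP1, seeded 400/well; qHTS titration format.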
# IL1B secr inh: qHTS for Inhibitors of Inflammasome Signaling: IL-1-beta AlphaLISA Primary Screen | activity change, % at 57.5 µM | THP-1 LPS/ATP IL-1B secretion, AlphaLISA, 16 h; stronger effect = lower value | AID 743279, 2014 | actives 4.7% (n = 360,000); in the data active = activity change below about -50%; inconclusive = mostly about -30% to -49%
#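 THP-1 cells pretreated 1 hr with compounds (up to 57.5 uM final), then stimulated with LPS (250 ng/mL final) plus ATP (1.25 mM final); secreted IL-1B measured by AlphaLISA after 16 hr, decreased signal indicating inhibition.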
# Active calls of the source: *; ? = inconclusive; · = no result shown; ! = not confirmed by another sample; [ ] = remark or other dose. Unless noted, calls come from the whole dose curve; as a rule, active = well fitted curve in the direction sought with a large enough effect; inconclusive = small, poorly fitted or top-dose-only effect, or another doubt; inactive = no such curve, though single readings can be large; an effect the other way counts as inactive or inconclusive. Unless noted, % is set by controls: 0 for no effect and ±100 for the full control effect.
SMILES,HT1080-NT tox,DT40 TDP1 no CPT,HT1080 IDH1KD tx,DT40 TDP1 CPT,IL1B secr inh
COc1cc(OC)c(N(C)S(=O)(=O)c2cccc(C(=O)OCc3c(C)noc3C)c2)cc1Cl,-13%,23µM*,-15%,?,61
CCOc1ccc2nc(NC(=O)c3ccccn3)sc2c1,?,0.65µM*,16µM*,0.82µM*,-98*
Cc1ccsc1CNC(=O)C1(C)CCN1C(=O)C(C)C (stereo not drawn),?,-5%,20%,12%,15
CCC1CN(C(=O)N2CCC(C(=O)Nc3ccccc3F)CC2)c2ccccc2O1 (stereo not drawn),-3%,23µM*!,-1%,?,0
CCOC(=O)Cc1csc(NC(=S)NC(=O)c2ccc(F)cc2)n1,-3%,-24%,11%,-1%,-12
COc1ccc(-c2nnc3ccc(SC(C)C)nn23)cc1OC,·,13µM*,·,10µM*,·
COc1ccc(-n2c(-c3ccc(Br)cc3)c[n+]3c2CCCCC3)cc1,-26%,1.8µM*,?,1.8µM*,-78*
CCCCS(=O)(=O)Nc1ccc(C)cn1,2%,?,10%,?,24
CC(C)OC(=O)c1ccc(NC(=O)Cn2c(-c3nonc3N)nc3ccccc32)cc1,?,-13%,?,-1%,9
COC(=O)c1ccc(NC(=O)c2c(NCc3ccc(C)o3)sc3c2CCCC3)cc1,·,?,·,15µM*,·
COc1c2c(c(OC)c3ccccc13)[C@@]1(OC2)O[C@H](CCO)C[C@H](O)[C@H]1O,4%,1%,4%,1%,0
Cc1ccc(N(C)C(=O)C2CCN(S(=O)(=O)c3c(C)noc3/C=C/c3c(C)cc(C)cc3C)CC2)cc1,·,21µM*,·,?,·
Cc1cc(Nc2nc3ccccc3nc2Cl)n(-c2ccccc2)n1,?,16µM*,13µM*,18µM*,?
Cc1c(N=Cc2cccnc2)c(=O)n(-c2ccccc2)n1C,15%,-6%,15%,-5%,20
Nc1nc(-c2ccc(NC(=O)c3ccco3)cc2)cs1,7.3µM*,?,16µM*,1%,2
O=C(Nc1nnc(-c2ccco2)o1)c1ccc(Cl)cc1,?,13µM*,?,?,7
O=C(N/N=C\c1ccccc1O)c1ccccc1O,·,0.53µM*,·,0.53µM*,·
Cc1c(C#N)c(O)n(CCO)c(=O)c1N=Nc1ccc2c(c1)COC2=O,-5%,?,0%,-10%,-57*
O=C(NCC(c1ccc(Cl)cc1)N1CCCCC1)c1ccccc1 (stereo not drawn),·,15µM*,·,13µM*,·
CCOC(=O)C1CCCN(C(=O)c2ccc(-c3ccccc3)cc2)CC1 (stereo not drawn),5%,?,0%,16µM*,4
CC(C)CNC(=O)c1cccc2c(-c3cccnc3)coc12,-1%,-18%,3%,-20%,-12
CCOC(=O)c1ccccc1NC(=O)Cn1cnc2c(cnn2C(C)(C)C)c1=O,11%,26µM*,6%,?,1
CC(C)(C)c1ccc(CC(=O)N2CCC2(C)C(=O)NCc2ccc(Cl)cc2)cc1 (stereo not drawn),?,21µM*,26µM*,?,-5
COc1ccccc1C(C(=O)c1ccccc1)c1ccc(O)cc1 (stereo not drawn),-30%,?,-17%,?,?
C[C@H]1CN([C@@H](C)CO)C(=O)CCCn2nncc2CO[C@@H]1CN(C)C(=O)c1ccc2ccn(C)c2c1,-7%,-8%,1%,-17%,-22
SMILES,HT1080-NT tox,DT40 TDP1 no CPT,HT1080 IDH1KD tx,DT40 TDP1 CPT,IL1B secr inh
CC1CC(C)CN(C(=O)/C(=C\c2ccccc2)c2ccccc2)C1 (stereo not drawn),-2%,13µM*,-8%,16µM*,?
COc1ccc(C(NC(C)=O)c2ccc3cccnc3c2O)c(OC)c1 (stereo not drawn),?,2.9µM*,6.5µM*,3.7µM*,111
CC1CN(S(=O)(=O)c2ccc(CN3C(=O)c4cccnc4C3=O)cc2)c2ccccc2O1 (stereo not drawn),?,11%,15%,-9%,-3
COCCNC(=O)c1ccc(CS(=O)(=O)c2ccc(OC)cc2)o1,1%,-11%,2%,-13%,30
Cc1c(C(=O)Nc2cc(F)ccc2F)sc2nc3n(c(=O)c12)CCCCC3,21%,10%,24%,?,-1
Cc1cc(NC(=O)Nc2ccc(F)c(Cl)c2)no1,0%[9.24 µM],-10%,-25%,-27%,-24
CCN(CC)S(=O)(=O)c1ccc(Cl)c(NC(=O)COc2ccc(OC)cc2)c1,7%,-24%,2%,-8%,5
CNC(=O)C1CCC(Cn2c(=O)c3sccc3n(Cc3ccc(F)cc3)c2=O)CC1 (stereo not drawn),·,8.2µM*,·,8.2µM*,·
O=C(NC1=NCCS1)C1CC2CCC1C2 (stereo not drawn),9%,-1%,6%,1%,16
CCn1cc(CN2CCC(n3nccc3NC(=O)CCc3ccccc3)CC2)cn1,5%,-3%,-10%,-14%,26
CCOc1ccccc1CNC(=O)C1Cc2cc(S(=O)(=O)N3CCCCC3)ccc2N1C(C)=O (stereo not drawn),-17%,?,-23%,?,-9
CC(C)CN1CCc2nc(N3CCN(C)CC3)ncc2C1,·,-24%,·,-13%,·
Cc1cc(C)cc(-n2c(N)c(C(=O)Nc3c(C)n(C)n(-c4ccccc4)c3=O)c3nc4ccccc4nc32)c1,-14%,8.2µM*,?,7.3µM*,-13
CCN1C(=NCCc2ccc(Br)cc2)N[C@@H](c2ccccc2)[C@H](C(=O)OC)[C@H]1C,-22%,18µM*,-28%,23µM*,0
O=C(CSc1nc2ccccc2c(=O)[nH]1)c1ccc(O)c(O)c1,-2%,-13%,2%,-26%,3
O=C(Nc1ccc(F)c(Cl)c1)C1CCCN(S(=O)(=O)c2cccc3nsnc23)C1 (stereo not drawn),·,23µM*,·,16µM*,·
CCn1c(SCC(=O)N2c3ccccc3CCc3ccccc32)nc2c1c(=O)n(C)c(=O)n2C,?,?,-1%,?,-2

# Assay outcomes: PubChem BioAssay, National Center for Advancing Translational Sciences (NCATS)
